# Only a selection was taken, and the strongest signals are over-represented in it overall.
# B1: 3FTT (Staphylococcus aureus), Q5HCZ5 (protein)
# chain: MTEKEKMLAEKWYDANFDQYLINERARAKDICFELNHTRPSATNKRKELIDQLFQTTTDNVSISIPFDTDYGWNVKLGKNVYVNTNCYFMDGGQITIGDNVFIGPNCGFYTATHPLNFHHRNEGFEKAGPIHIGSNTWFGGHVAVLPGVTIGEGSVIGAGSVVTKDIPPHSLAVGNPCKVVRKIDNDLPSETLNDETIK
# Experiments:
# Experiment in all cases: glycan array binding signal (z-score within array); higher = stronger binding
# Conditions in all cases: glycan notation: IUPAC condensed, linker removed
# [1] = biological target: Fuc(a1-2)Gal(b1-3)GalNAc(a1-3)[Fuc(a1-2)]Gal(b1-4)GlcNAc
# How it was run: (§1)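 Glycan array data were curated from 3228 arrays in the Consortium for Functional Glycomics database and kept only where the protein sequence was available. Glycan names were converted to IUPAC-condensed notation, and columns mapping to the same glycan were averaged. The binding signal is a within-array Z-score, averaged across arrays of the same protein sequence at different concentrations or buffers and across linkers. Negative Z-scores can be read as non-binding.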
# [2] = biological target: Fuc(a1-2)Gal(b1-3)GalNAc(b1-3)Gal
# How it was run: as §1
# [3] = biological target: Fuc(a1-2)Gal(b1-3)GlcNAc(b1-3)Gal(b1-4)Glc
# How it was run: as §1
# [4] = biological target: Fuc(a1-2)Gal(b1-3)GlcNAc(b1-3)[Neu5Ac(a2-6)Gal(b1-4)GlcNAc(b1-6)]Gal(b1-4)Glc
# How it was run: as §1
# [5] = biological target: Fuc(a1-2)Gal(b1-4)[Fuc(a1-3)]GlcNAc(b1-2)Man(a1-3)[Fuc(a1-2)Gal(b1-4)[Fuc(a1-3)]GlcNAc(b1-2)Man(a1-6)]Man(b1-4)GlcNAc(b1-4)GlcNAc
# How it was run: as §1
# [6] = biological target: Fuc(a1-2)Gal(b1-4)[Fuc(a1-3)]GlcNAc(b1-3)GalNAc
# How it was run: as §1
# [7] = biological target: Fuc(a1-2)[GalNAc(a1-3)]Gal(b1-3)GlcNAc(b1-2)Man(a1-3)[Fuc(a1-2)[GalNAc(a1-3)]Gal(b1-3)GlcNAc(b1-2)Man(a1-6)]Man(b1-4)GlcNAc(b1-4)GlcNAc
# How it was run: as §1
# [8] = biological target: Fuc(a1-2)[GalNAc(a1-3)]Gal(b1-3)GlcNAc(b1-2)Man(a1-3)[Fuc(a1-2)[GalNAc(a1-3)]Gal(b1-3)GlcNAc(b1-2)Man(a1-6)]Man(b1-4)GlcNAc(b1-4)[Fuc(a1-6)]GlcNAc
# How it was run: as §1
# [9] = biological target: Fuc(a1-2)[GalNAc(a1-3)]Gal(b1-4)GlcNAc(b1-3)Gal(b1-4)GlcNAc
# How it was run: as §1
# [10] = biological target: Fuc(a1-3)[Gal(b1-4)]GlcNAc(b1-6)GalNAc
# How it was run: as §1
# [11] = biological target: Gal(a1-4)Gal(b1-3)GlcNAc(b1-2)Man(a1-3)[Gal(a1-4)Gal(b1-3)GlcNAc(b1-2)Man(a1-6)]Man(b1-4)GlcNAc(b1-4)GlcNAc
# How it was run: as §1
# [12] = biological target: Gal(a1-4)Gal(b1-4)Glc
# How it was run: as §1
# [13] = biological target: Gal(b1-3)Gal(b1-4)GlcNAc
# How it was run: as §1
# [14] = biological target: Gal(b1-3)GalNAc
# How it was run: as §1
# [15] = biological target: Gal(b1-3)[Fuc(a1-4)]GlcNAc(b1-2)Man(a1-3)[Gal(b1-3)[Fuc(a1-4)]GlcNAc(b1-2)Man(a1-6)]Man(b1-4)GlcNAc(b1-4)GlcNAc
# How it was run: as §1
# [16] = biological target: Gal(b1-3)[Fuc(a1-4)]GlcNAc(b1-3)Gal(b1-4)GlcNAc
# How it was run: as §1
# [17] = biological target: Gal(b1-4)GlcNAc(b1-2)Man(a1-3)[Man(a1-6)]Man(b1-4)GlcNAc(b1-4)GlcNAc
# How it was run: as §1
# [18] = biological target: Gal3S(b1-4)Glc6S
# How it was run: as §1
# [19] = biological target: GalNAc(b1-3)Gal
# How it was run: as §1
# [20] = biological target: GalNAc(b1-4)GlcNAc(b1-2)Man(a1-3)[GalNAc(b1-4)GlcNAc(b1-2)Man(a1-6)]Man(b1-4)GlcNAc(b1-4)GlcNAc
# How it was run: as §1
# [21] = biological target: GlcNAc(a1-4)Gal(b1-4)GlcNAc(b1-3)Gal(b1-4)GlcNAc
# How it was run: as §1
# [22] = biological target: GlcNAc(b1-2)[GlcNAc(b1-6)]Man(a1-6)[GlcNAc(b1-2)Man(a1-3)]Man(b1-4)GlcNAc(b1-4)GlcNAc
# How it was run: as §1
# [23] = biological target: GlcNAc(b1-3)[GlcNAc(b1-6)]GalNAc
# How it was run: as §1
# [24] = biological target: Kdn(a2-3)Gal(b1-4)[Fuc(a1-3)]GlcNAc
# How it was run: as §1
# [25] = biological target: Kdn(a2-6)Gal(b1-4)GlcNAc
# How it was run: as §1
# [26] = biological target: Man(a1-2)Man(a1-2)Man(a1-3)Man
# How it was run: as §1
# [27] = biological target: Man(a1-2)Man(a1-2)Man(a1-6)[Man(a1-3)]Man
# How it was run: as §1
# [28] = biological target: Man(a1-2)Man(a1-3)[Man(a1-2)Man(a1-6)]Man(a1-6)[Man(a1-2)Man(a1-2)Man(a1-3)]Man
# How it was run: as §1
# [29] = biological target: Neu5Ac(a2-3)Gal(b1-3)GlcNAc(b1-3)GalNAc
# How it was run: as §1
# [30] = biological target: Neu5Ac(a2-3)Gal(b1-3)[Neu5Ac(a2-6)]GalNAc
# How it was run: as §1
# [31] = biological target: Neu5Ac(a2-3)Gal(b1-4)GlcNAc(b1-3)Gal
# How it was run: as §1
# [32] = biological target: Neu5Ac(a2-3)Gal(b1-4)[Fuc(a1-3)]GlcNAc(b1-3)Gal(b1-4)GlcNAc
# How it was run: as §1
# [33] = biological target: Neu5Ac(a2-3)Gal(b1-4)[Fuc(a1-3)]GlcNAc(b1-3)Gal(b1-4)[Fuc(a1-3)]GlcNAc(b1-3)Gal(b1-4)[Fuc(a1-3)]GlcNAc
# How it was run: as §1
# [34] = biological target: Neu5Ac(a2-3)Gal6S(b1-4)GlcNAc
# How it was run: as §1
# [35] = biological target: Neu5Ac(a2-3)[Neu5Ac(a2-6)]GalNAc
# How it was run: as §1
# [36] = biological target: Neu5Ac(a2-6)Gal(b1-4)GlcNAc(b1-2)Man(a1-6)[Man(a1-3)]Man(b1-4)GlcNAc(b1-4)GlcNAc
# How it was run: as §1
# [37] = biological target: Neu5Ac(a2-8)Neu5Ac(a2-8)Neu5Ac(a2-3)Gal(b1-4)Glc
# How it was run: as §1
# [38] = biological target: Neu5Ac9Ac(a2-3)Gal(b1-3)GlcNAc
# How it was run: as §1
binder,measurement,setting,value
B1,glycan array binding signal (z-score),[1],-0.281
same,glycan array binding signal (z-score),[2],1.06
same,glycan array binding signal (z-score),[3],-0.165
same,glycan array binding signal (z-score),[4],-0.004
same,glycan array binding signal (z-score),[5],0.815
same,glycan array binding signal (z-score),[6],1.26
same,glycan array binding signal (z-score),[7],0.032
same,glycan array binding signal (z-score),[8],0.227
same,glycan array binding signal (z-score),[9],-0.09
same,glycan array binding signal (z-score),[10],0.714
same,glycan array binding signal (z-score),[11],-0.237
same,glycan array binding signal (z-score),[12],-0.171
same,glycan array binding signal (z-score),[13],0.256
same,glycan array binding signal (z-score),[14],-0.105
same,glycan array binding signal (z-score),[15],19.9
same,glycan array binding signal (z-score),[16],-0.017
same,glycan array binding signal (z-score),[17],-0.261
same,glycan array binding signal (z-score),[18],0.798
same,glycan array binding signal (z-score),[19],-0.332
same,glycan array binding signal (z-score),[20],5.95
same,glycan array binding signal (z-score),[21],0.607
same,glycan array binding signal (z-score),[22],-0.134
same,glycan array binding signal (z-score),[23],-0.288
same,glycan array binding signal (z-score),[24],0.16
same,glycan array binding signal (z-score),[25],-0.292
same,glycan array binding signal (z-score),[26],-0.082
same,glycan array binding signal (z-score),[27],-0.073
same,glycan array binding signal (z-score),[28],-0.089
same,glycan array binding signal (z-score),[29],-0.066
same,glycan array binding signal (z-score),[30],-0.057
same,glycan array binding signal (z-score),[31],0.012
same,glycan array binding signal (z-score),[32],0.162
same,glycan array binding signal (z-score),[33],-0.195
same,glycan array binding signal (z-score),[34],0.037
same,glycan array binding signal (z-score),[35],0.223
same,glycan array binding signal (z-score),[36],-0.226
same,glycan array binding signal (z-score),[37],0.056
same,glycan array binding signal (z-score),[38],-0.153
